# Assay results taken from article PMC11006913.
# Numbering of substitutions follows the chain as printed.
# Experiments:
# Experiment in all cases: PBM; 200 nM protein, PBS
# Details in all cases: dsDNA, one strand shown
# HOXA4 [1] = target: HOXA4 (Homo sapiens, UniProt Q00056 201-287, W262R)
# HOXC9 [2] = target: HOXC9 (Homo sapiens, UniProt P31274 178-260, K195R)
# HOXB6 [3] = target: HOXB6 (Homo sapiens, UniProt P17509 132-218, K202E)
# HOXA4 [4] = target: HOXA4 (Homo sapiens, UniProt Q00056 201-287, R217L)
# HOXC9 [5] = target: HOXC9 (Homo sapiens, UniProt P31274 178-260)
# ALX1 [6] = target: ALX1 (Homo sapiens, UniProt Q15699 118-204, L144V)
# ALX3 [7] = target: ALX3 (Homo sapiens, UniProt O95076 139-225, N203Q)
# HOXC9 [8] = target: HOXC9 (Homo sapiens, UniProt P31274 178-260, R193K)
# ALX1 [9] = target: ALX1 (Homo sapiens, UniProt Q15699 118-204, L144R)
# HOXA4 [10] = target: HOXA4 (Homo sapiens, UniProt Q00056 201-287)
# ALX3 [11] = target: ALX3 (Homo sapiens, UniProt O95076 139-225)
# ALX3 [12] = target: ALX3 (Homo sapiens, UniProt O95076 139-225, L168Q)
# HOXC9 [13] = target: HOXC9 (Homo sapiens, UniProt P31274 178-260, R222W)
# ALX3 [14] = target: ALX3 (Homo sapiens, UniProt O95076 139-225, L168V)
# ALX1 [15] = target: ALX1 (Homo sapiens, UniProt Q15699 118-204)
# HOXA4 [16] = target: HOXA4 (Homo sapiens, UniProt Q00056 201-287, W262F)
# ALX3 [17] = target: ALX3 (Homo sapiens, UniProt O95076 139-225, N203S)
# HOXB6 [18] = target: HOXB6 (Homo sapiens, UniProt P17509 132-218)
# PAX4 [19] = target: T1, PAX4 (Homo sapiens, UniProt O43316 9-242, R200K)
# T1 sequence: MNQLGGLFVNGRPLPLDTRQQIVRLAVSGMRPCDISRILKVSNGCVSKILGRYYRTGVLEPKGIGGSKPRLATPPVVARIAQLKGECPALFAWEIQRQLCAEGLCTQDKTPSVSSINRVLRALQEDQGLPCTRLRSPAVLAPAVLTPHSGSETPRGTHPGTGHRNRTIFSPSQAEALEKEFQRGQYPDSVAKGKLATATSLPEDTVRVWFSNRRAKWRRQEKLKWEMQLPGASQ
# PRRX1 [20] = target: PRRX1 (Homo sapiens, UniProt P54821 80-166, F113S)
# PAX4 [21] = target: T2, PAX4 (Homo sapiens, UniProt O43316 9-242)
# T2 sequence: T1 sequence with K192R
# MSX2 [22] = target: MSX2 (Homo sapiens, UniProt P35548 130-214, R199I)
# PAX4 [23] = target: T3, PAX4 (Homo sapiens, UniProt O43316 9-242, R200Q)
# T3 sequence: T1 sequence with K192Q
# PAX4 [24] = target: T4, PAX4 (Homo sapiens, UniProt O43316 9-242, F177V)
# T4 sequence: T1 sequence with F169V, K192R
# MSX2 [25] = target: MSX2 (Homo sapiens, UniProt P35548 130-214)
# PAX4 [26] = target: T5, PAX4 (Homo sapiens, UniProt O43316 9-242, F177Y)
# T5 sequence: T1 sequence with F169Y, K192R
# MSX2 [27] = target: MSX2 (Homo sapiens, UniProt P35548 130-214, F161Y)
# PAX4 [28] = target: T6, PAX4 (Homo sapiens, UniProt O43316 9-242, R227W)
# T6 sequence: T1 sequence with K192R, R219W
# PRRX1 [29] = target: PRRX1 (Homo sapiens, UniProt P54821 80-166)
# Sequence of PRRX1 (Homo sapiens, UniProt P54821 80-166) (P54821 80-166): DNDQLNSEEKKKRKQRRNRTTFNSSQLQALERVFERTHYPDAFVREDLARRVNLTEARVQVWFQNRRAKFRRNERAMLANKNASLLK
# Sequence of HOXA4 (Homo sapiens, UniProt Q00056 201-287, W262F) (Q00056 201-287 W262F): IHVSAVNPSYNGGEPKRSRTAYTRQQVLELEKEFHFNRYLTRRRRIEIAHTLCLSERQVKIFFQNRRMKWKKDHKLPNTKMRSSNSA
# Sequence of HOXA4 (Homo sapiens, UniProt Q00056 201-287) (Q00056 201-287): as the sequence (Q00056 201-287 W262F) above, with F62W counted along it
# Sequence of HOXA4 (Homo sapiens, UniProt Q00056 201-287, W262R) (Q00056 201-287 W262R): as the sequence (Q00056 201-287 W262F) above, with F62R counted along it
# Sequence of HOXA4 (Homo sapiens, UniProt Q00056 201-287, R217L) (Q00056 201-287 R217L): as the sequence (Q00056 201-287 W262F) above, with R17L, F62W counted along it
# Sequence of ALX1 (Homo sapiens, UniProt Q15699 118-204, L144R) (Q15699 118-204 L144R): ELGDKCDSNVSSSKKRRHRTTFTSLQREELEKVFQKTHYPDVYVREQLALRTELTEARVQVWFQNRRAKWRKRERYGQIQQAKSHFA
# Sequence of HOXC9 (Homo sapiens, UniProt P31274 178-260) (P31274 178-260): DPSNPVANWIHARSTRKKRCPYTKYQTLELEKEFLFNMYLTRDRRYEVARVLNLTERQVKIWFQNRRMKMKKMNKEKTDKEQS
# Sequence of ALX3 (Homo sapiens, UniProt O95076 139-225, N203Q) (O95076 139-225 N203Q): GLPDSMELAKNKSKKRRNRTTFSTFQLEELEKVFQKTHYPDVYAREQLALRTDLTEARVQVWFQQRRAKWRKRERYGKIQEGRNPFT
# Sequence of ALX1 (Homo sapiens, UniProt Q15699 118-204, L144V) (Q15699 118-204 L144V): as the sequence (Q15699 118-204 L144R) above, with R27V counted along it
# Sequence of MSX2 (Homo sapiens, UniProt P35548 130-214, R199I) (P35548 130-214 R199I): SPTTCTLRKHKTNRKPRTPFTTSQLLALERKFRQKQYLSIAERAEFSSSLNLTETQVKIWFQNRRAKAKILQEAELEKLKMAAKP
# Sequence of ALX1 (Homo sapiens, UniProt Q15699 118-204) (Q15699 118-204): as the sequence (Q15699 118-204 L144R) above, with R27L counted along it
# Sequence of MSX2 (Homo sapiens, UniProt P35548 130-214, F161Y) (P35548 130-214 F161Y): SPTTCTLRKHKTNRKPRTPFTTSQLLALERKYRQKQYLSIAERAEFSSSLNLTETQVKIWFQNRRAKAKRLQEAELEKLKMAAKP
# Sequence of HOXB6 (Homo sapiens, UniProt P17509 132-218, K202E) (P17509 132-218 K202E): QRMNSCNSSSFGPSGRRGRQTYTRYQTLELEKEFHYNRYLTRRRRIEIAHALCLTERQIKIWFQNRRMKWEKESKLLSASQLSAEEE
# Sequence of ALX3 (Homo sapiens, UniProt O95076 139-225, N203S) (O95076 139-225 N203S): as the sequence (O95076 139-225 N203Q) above, with Q65S counted along it
# Sequence of PRRX1 (Homo sapiens, UniProt P54821 80-166, F113S) (P54821 80-166 F113S): as the sequence (P54821 80-166) above, with F34S counted along it
# Sequence of HOXC9 (Homo sapiens, UniProt P31274 178-260, R222W) (P31274 178-260 R222W): as the sequence (P31274 178-260) above, with R45W counted along it
# Sequence of MSX2 (Homo sapiens, UniProt P35548 130-214) (P35548 130-214): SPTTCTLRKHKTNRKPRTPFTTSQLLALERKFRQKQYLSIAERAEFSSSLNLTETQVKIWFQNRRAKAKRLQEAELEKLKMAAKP
# Sequence of HOXC9 (Homo sapiens, UniProt P31274 178-260, R193K) (P31274 178-260 R193K): as the sequence (P31274 178-260) above, with R16K counted along it
# Sequence of ALX3 (Homo sapiens, UniProt O95076 139-225, L168Q) (O95076 139-225 L168Q): as the sequence (O95076 139-225 N203Q) above, with L30Q, Q65N counted along it
# Sequence of ALX3 (Homo sapiens, UniProt O95076 139-225) (O95076 139-225): as the sequence (O95076 139-225 N203Q) above, with Q65N counted along it
# Sequence of ALX3 (Homo sapiens, UniProt O95076 139-225, L168V) (O95076 139-225 L168V): as the sequence (O95076 139-225 N203Q) above, with L30V, Q65N counted along it
# Sequence of HOXB6 (Homo sapiens, UniProt P17509 132-218) (P17509 132-218): as the sequence (P17509 132-218 K202E) above, with E71K counted along it
# Sequence of HOXC9 (Homo sapiens, UniProt P31274 178-260, K195R) (P31274 178-260 K195R): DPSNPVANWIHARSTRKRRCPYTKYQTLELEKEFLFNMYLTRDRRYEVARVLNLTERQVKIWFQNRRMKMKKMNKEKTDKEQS
sequence,measurement,setting,value
CCGGACGG,binding signal,HOXA4 [1],"9.78 upbm affinity estimate (log intensity, higher = more binding, comparable within an allelic series)"
same,binding signal,HOXC9 [2],"9.56 upbm affinity estimate (log intensity, higher = more binding, comparable within an allelic series)"
same,binding signal,HOXB6 [3],"8.96 upbm affinity estimate (log intensity, higher = more binding, comparable within an allelic series)"
same,binding signal,HOXA4 [4],"9.81 upbm affinity estimate (log intensity, higher = more binding, comparable within an allelic series)"
same,binding signal,HOXC9 [5],"9.65 upbm affinity estimate (log intensity, higher = more binding, comparable within an allelic series)"
same,binding signal,ALX1 [6],"6.5 upbm affinity estimate (log intensity, higher = more binding, comparable within an allelic series)"
same,binding signal,ALX3 [7],"7.77 upbm affinity estimate (log intensity, higher = more binding, comparable within an allelic series)"
same,binding signal,HOXC9 [8],"9.6 upbm affinity estimate (log intensity, higher = more binding, comparable within an allelic series)"
same,binding signal,ALX1 [9],"6.53 upbm affinity estimate (log intensity, higher = more binding, comparable within an allelic series)"
same,binding signal,HOXA4 [10],"9.9 upbm affinity estimate (log intensity, higher = more binding, comparable within an allelic series)"
same,binding signal,ALX3 [11],"7.87 upbm affinity estimate (log intensity, higher = more binding, comparable within an allelic series)"
same,binding signal,ALX3 [12],"7.82 upbm affinity estimate (log intensity, higher = more binding, comparable within an allelic series)"
same,binding signal,HOXC9 [13],"9.76 upbm affinity estimate (log intensity, higher = more binding, comparable within an allelic series)"
same,binding signal,ALX3 [14],"7.73 upbm affinity estimate (log intensity, higher = more binding, comparable within an allelic series)"
same,binding signal,ALX1 [15],"6.67 upbm affinity estimate (log intensity, higher = more binding, comparable within an allelic series)"
same,binding signal,HOXA4 [16],"9.82 upbm affinity estimate (log intensity, higher = more binding, comparable within an allelic series)"
same,binding signal,ALX3 [17],"7.72 upbm affinity estimate (log intensity, higher = more binding, comparable within an allelic series)"
same,binding signal,HOXB6 [18],"9.05 upbm affinity estimate (log intensity, higher = more binding, comparable within an allelic series)"
TAATTTGA,binding signal,HOXA4 [1],"10.4 upbm affinity estimate (log intensity, higher = more binding, comparable within an allelic series)"
same,binding signal,PAX4 [19],"11.7 upbm affinity estimate (log intensity, higher = more binding, comparable within an allelic series)"
same,binding signal,PRRX1 [20],"10.7 upbm affinity estimate (log intensity, higher = more binding, comparable within an allelic series)"
same,binding signal,PAX4 [21],"12.2 upbm affinity estimate (log intensity, higher = more binding, comparable within an allelic series)"
same,binding signal,HOXA4 [4],"11.4 upbm affinity estimate (log intensity, higher = more binding, comparable within an allelic series)"
same,binding signal,MSX2 [22],"12.2 upbm affinity estimate (log intensity, higher = more binding, comparable within an allelic series)"
same,binding signal,PAX4 [23],"11.9 upbm affinity estimate (log intensity, higher = more binding, comparable within an allelic series)"
same,binding signal,PAX4 [24],"10.5 upbm affinity estimate (log intensity, higher = more binding, comparable within an allelic series)"
same,binding signal,HOXA4 [10],"12.8 upbm affinity estimate (log intensity, higher = more binding, comparable within an allelic series)"
same,binding signal,MSX2 [25],"13.4 upbm affinity estimate (log intensity, higher = more binding, comparable within an allelic series)"
same,binding signal,PAX4 [26],"10.9 upbm affinity estimate (log intensity, higher = more binding, comparable within an allelic series)"
same,binding signal,MSX2 [27],"13 upbm affinity estimate (log intensity, higher = more binding, comparable within an allelic series)"
same,binding signal,PAX4 [28],"10.9 upbm affinity estimate (log intensity, higher = more binding, comparable within an allelic series)"
same,binding signal,HOXA4 [16],"10.8 upbm affinity estimate (log intensity, higher = more binding, comparable within an allelic series)"
same,binding signal,PRRX1 [29],"13.2 upbm affinity estimate (log intensity, higher = more binding, comparable within an allelic series)"
GCACCACC,binding signal,HOXA4 [1],"9.87 upbm affinity estimate (log intensity, higher = more binding, comparable within an allelic series)"
same,binding signal,PAX4 [19],"9.27 upbm affinity estimate (log intensity, higher = more binding, comparable within an allelic series)"
same,binding signal,PAX4 [21],"9.29 upbm affinity estimate (log intensity, higher = more binding, comparable within an allelic series)"
same,binding signal,HOXA4 [4],"9.72 upbm affinity estimate (log intensity, higher = more binding, comparable within an allelic series)"
same,binding signal,PAX4 [23],"9.35 upbm affinity estimate (log intensity, higher = more binding, comparable within an allelic series)"
same,binding signal,PAX4 [24],"9.29 upbm affinity estimate (log intensity, higher = more binding, comparable within an allelic series)"
same,binding signal,HOXA4 [10],"9.72 upbm affinity estimate (log intensity, higher = more binding, comparable within an allelic series)"
same,binding signal,PAX4 [26],"9.28 upbm affinity estimate (log intensity, higher = more binding, comparable within an allelic series)"
same,binding signal,PAX4 [28],"9.35 upbm affinity estimate (log intensity, higher = more binding, comparable within an allelic series)"
same,binding signal,HOXA4 [16],"9.79 upbm affinity estimate (log intensity, higher = more binding, comparable within an allelic series)"
CCTCCGTC,binding signal,HOXA4 [1],"9.85 upbm affinity estimate (log intensity, higher = more binding, comparable within an allelic series)"
same,binding signal,HOXA4 [4],"9.8 upbm affinity estimate (log intensity, higher = more binding, comparable within an allelic series)"
same,binding signal,HOXA4 [10],"9.63 upbm affinity estimate (log intensity, higher = more binding, comparable within an allelic series)"
same,binding signal,HOXA4 [16],"9.84 upbm affinity estimate (log intensity, higher = more binding, comparable within an allelic series)"
